# Pf growth 48h = inhibits P. falciparum growth in the first generation, 48 h | P. falciparum luciferase growth in erythrocytes, 48 h | Potency, µM (titrated, usually from 28.7 µM), for the others: top-dose activity change, negative = inhibition, most hits filed as inhibitors | 5.9% of 310,000 active; active = well fitted inhibition curve with a large enough effect; inconclusive = small, poorly fitted or top-dose-only effect, or another doubt; inactive = no such curve, though single readings can be large or run the other way; note: potency is the fitted concentration of half-maximal effect; % is set by controls: 0 for no effect and ±100 for the full control effect
#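 Cell-based growth assay: transgenic P. falciparum expressing firefly luciferase, cultured in red cells within RPMI 1640 containing 0.5% w/v Albumax, 24 mM bicarbonate and gentamycin. A drop in luciferase activity indicates inhibition.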
# Cycloheximide cs = counter-screen hit for Shiga toxin inhibitors, cycloheximide; cell reporter, cycloheximide protein synthesis inhibition counterscreen; max response, %; 12% of 300,000 active; AID 2314; in the data active = max response mostly above about 13%, no sharp cut-off; inactive = mostly below about 14%; note: read at 38.3 µM for the half of the compounds with a filed dose; 0% is about no effect
# Shiga toxin inh = blocks Shiga toxin action in Vero cells. AID 2315. 9.2% of 290,000 active. inhibition, % at 38.7 µM. Vero cells, Shiga toxin protein synthesis inhibition reporter; in the data active = inhibition mostly above about 28%, no sharp cut-off; inactive = mostly below about 43%; note: 0% is about no effect
# Pf growth 96h = P. falciparum growth inhibition at 96 hours; P. falciparum luciferase reporter growth, 96 h; 6.9% of 320,000 active; AID 504834; Potency, µM (series often up to 28.7 µM), without a hit: at the highest dose activity change, negative = inhibition, actives largely listed as inhibitors; active = well fitted inhibition curve with a large enough effect; inconclusive = small, poorly fitted or top-dose-only effect, or another doubt; inactive = no such curve, though single readings can be large or run the other way; note: potency is the fitted concentration of half-maximal effect; % is set by controls: 0 for no effect and ±100 for the full control effect
#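 Two parasite generations (96 h, 37 C, 5% CO2) of compound exposure in infected erythrocytes (0.05% parasitemia, 2% hematocrit). Luciferase-reporter P. falciparum; decreased luminescence indicates inhibited growth, aimed at apicoplast-acting delayed death.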
# NS1 function inh = blocks influenza NS1 protein function; Potency, µM (top dose mostly 46.1 µM), inactives show at the highest dose activity, positive = more growth; AID 2326; 0.4% of 270,000 active; note: potency is the fitted concentration of half-maximal effect; actives are rising curves; nearly all actives have a fitted effect of over 50% in size
#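 S. cerevisiae expressing influenza A NS1, grown in glucose, washed, then diluted 1:100 into pH 6.0 -URA galactose medium with 23 nl compound. Growth recovery read as OD600; NS1-free strain serves as control.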
# SARS PLpro yeast = SARS-CoV PLP inhibition in yeast | S. cerevisiae expressing SARS-CoV PLpro, growth rescue | Potency, µM (top dose mostly 32.9 µM), for inactives: top-dose activity, positive = growth rescue, most hits filed as activators | 0.19% of 330,000 active | AID 485353; note: potency is the fitted concentration of half-maximal effect; 0% is about no effect; nearly all actives have a fitted effect of over 55% in size
# * = called active by the depositor; i = inactive; ? = inconclusive; · = no result shown; ! = not active in a repeat; [ ] = remark or other dose. Most compounds without a hit are left out; they make up all but 21% or so of the library. Unless noted, calls come from the whole dose curve.
SMILES,Pf growth 48h,Cycloheximide cs,Shiga toxin inh,Pf growth 96h,NS1 function inh,SARS PLpro yeast
O=C(OCC(=O)N1CCOCC1)c1ccc(Br)cc1,40%,20*,60,54%,-4%,0%
COC(=O)Nc1c(-c2ccccc2)nc2ccc(C)cn12,6%,-1,13,4.7µM*,0%,5%
O=C(CN1C(=O)c2ccccc2S1(=O)=O)N1CCCCC1,127%,-3,3,19%,3%,1%
OC[C@H]1O[C@@H](O[C@@H]2OC=C[C@H]3[C@H](O)[C@@H]4O[C@]4(CO)[C@@H]23)[C@H](O)[C@@H](O)[C@@H]1O,·,-7,0,·,·,·
O=C(CC(c1ccccc1)c1cc(Cl)ccc1O)NCCCN1CCOCC1 (stereo not drawn),?,-1,-4,-13%,2%,0%
O=[N+]([O-])c1ccc(NC(=S)N2CCCC2)cc1,2%,-1,17,-12%,-10%,5%
Oc1ccc(NCc2cccc(OCc3ccccc3)c2)cc1,-5%,22*,47,-26%[5.75 µM],7%,-1%
CN1CCN(CC#Cc2ccccc2)CC1CCO (stereo not drawn),1%,-1,-2,4.1µM*,7%,-9%
CC1=C(C(=O)OC(C)C)C(c2ccccc2)NC(=O)N1C (stereo not drawn),-4%,-2,-23,9.3µM*,21%,0%
CCN(CC(=O)Nc1ccc(NC(C)=O)cc1)C(=O)c1cccnc1Sc1ccc(C)c(C)c1,?,·,·,1%,·,-1%
CCOC(=O)c1cnc(-n2nc(C)cc2C)nc1NNc1nc(-c2ccccc2)cc(-c2ccccc2)n1,1.5µM*,-1,-11,?,?,6%
CCN(CC)S(=O)(=O)c1ccc2c(c1)nc(SCC(=O)NC1CC1)n2-c1ccccc1OC,5.9µM*,-2,2,?,-10%,2%
COc1ccc(C(=O)NCc2ccc3c(c2)CCO3)cc1,0%,12,2,22%,-5%,0%
COc1ccc(C)c2sc(NC(=O)CCS(=O)(=O)c3ccccc3)nc12,-21%,2,12,5.2µM*,7%,0%
OCc1nc2ccccc2n1CC(O)Cn1ccc2ccccc21 (stereo not drawn),7%,-4,-4,?,2%,-2%
COc1ccc(-c2cc(C)no2)cc1S(=O)(=O)N(C)c1ccc(C)cc1,?,2,-3,?,-1%,-2%
O=C1C(=Cc2ccc(Br)o2)C(=O)c2ccccc21,3%,30*,-3,0%,18%,5%
C=CCNC(=O)CC(C)C(CCCCC)C(=O)O (stereo not drawn),16%,-3,-11,?,5%,3%
CCc1ccc(C(=O)NNC(=O)c2cccc(S(=O)(=O)N3CCN(C)CC3)c2)cc1,?,·,·,8%,·,-1%
O=S(=O)(Nc1cc(O)cc2cccnc12)c1ccc(Cl)s1,·,-11,-14,·,·,·
COc1ccc(-c2cc(C(=O)NC3=NCCS3)c3ccccc3n2)cc1OC,-9%,27*,46,?,1%,0%
Clc1ccc(OCCSc2ncccn2)c(Br)c1,83%,41*,118*,8%,-33%,-4%
O=C(O)c1ccccc1C(=O)NNc1ccc(F)cc1F,21%,-6,-17,9%,·,0%
NC(=O)CS(=O)C[C@H](N)C(=O)O (stereo partly drawn),·,·,·,·,0%,·
CCC[C@@H]1O[C@@H]2C[C@@H]3[C@H]4CCC5=CC(=O)C=C[C@@]5(C)[C@H]4[C@H](O)C[C@@]3(C)[C@@]2(C(=O)CO)O1,11µM*,·,·,4.8µM*,·,·
SMILES,Pf growth 48h,Cycloheximide cs,Shiga toxin inh,Pf growth 96h,NS1 function inh,SARS PLpro yeast
CCCNC(=O)COc1coc(CN2CCN(C(=O)c3ccco3)CC2)cc1=O,?,·,·,1%,·,4%
Cc1ccc(S(=O)(=O)NC2(C(F)(F)F)NC(=O)N(c3ccccc3F)C2=O)cc1 (stereo not drawn),29%,-3,-5,-9%,6%,5%
CCOC(=O)c1ccc(-c2c(-c3ccccc3OC)oc3ccccc23)cc1F,?,·,·,3.3µM*,·,-3%
COc1ccc2sc(N(CCCN(C)C)C(=O)c3ccc(S(=O)(=O)N4CCCc5ccccc54)cc3)nc2c1,7.4µM*,·,·,8.3µM*,·,2%
C/C(=N/NC(=O)CNC(=O)c1ccc2c(c1)OCO2)c1ccc2c(c1)CCCC2,1%,7,-11,3.3µM*,·,1%
COC(=O)C1=CN(Cc2ccc(OC)cc2)C=C(C(=O)OC)C1c1cc(OC)c(OC)c(OC)c1,1.3µM*,1,-6,?,4%,0%
Cc1ccc(N2C(=O)C(Cl)=C(N3CCCCCC3)C2=O)cc1,15%,27*,44,-30%,2%,-3%
COC(=O)C1=CN(CC2CCCO2)C=C(C(=O)OC)C1c1cc(OC)c(OC)c(OC)c1 (stereo not drawn),?,-2,-18,4.1µM*,-3%,·
Cc1ccc(NC(=S)NN2CCN(C)CC2)cc1,-3%,9,-12,40%,4%,9%
CCC(=O)Nc1c(C(=O)Nc2ccc3c(c2)OCCO3)oc2ccccc12,304%,41,88*,i,·,0%
Cc1sc(N/N=C/c2cccnc2)nc1-c1ccc(Cl)cc1,13µM*,15*,17,63%,13%,-9%
CC1(C)Cc2c(sc3nc(SCC(=O)O)nc(N)c23)CO1,13%,-4,24,38%,-2%,?
COc1ccc(CCNC(=O)C2CCN(S(=O)(=O)c3cccs3)CC2)cc1OC,17%,-2,-13,?,·,-4%
CC(C)(C)c1ccccc1NC(=O)CN1C(=O)NC2(CCCCCC2)C1=O,-10%,·,·,-17%,·,6%
N#Cc1c(/N=C/c2ccc(-c3ccccc3C(=O)O)o2)sc2c1CCCC2,·,60*,111*,-3%,-2%,1%
O=C(Oc1ccc(NC2=C(Cl)C(=O)c3ccccc3C2=O)cc1)c1ccc([N+](=O)[O-])cc1,17%,18*,-3,31%,6%,-2%
Cc1ccc(C(=O)NC(=S)Nc2ccc(N3CCN(C(=O)c4ccco4)CC3)cc2)cc1,?,11,-11,5.2µM*,3%,-7%
CCOC(=O)c1cnc2ccccc2c1Nc1ccc2c(c1)OCCO2,4.1µM*,110*,154*,-1%,-20%,14%
Cc1ccc(-c2nc3ccccn3c2NCc2ccc3c(c2)OCO3)cc1,95%,45*,54*,79%,-122%,-22%
C/C(=N/OC(=O)C1CC1)c1cc(-c2ccc(Cl)cc2)no1,325%,18*,29,203%,-2%,0%
CC(=O)Nc1sc(N/N=C\c2ccccc2F)nc1-c1cccs1,?,38*,62*,-59%,-7%,2%
CC(=O)Nc1ccc(S(=O)(=O)NC2(C(F)(F)F)C(=O)Nc3c2c(=O)[nH]c(=O)n3Cc2cccnc2)cc1 (stereo not drawn),27%,-4,11,26%,7%,0%
